Source: PubChem BioAssay (Tox21)
Results filed as inconclusive are left out. Where a call stands in place of a potency, no number is given. Some compounds were tested as several samples or in several runs, with calls that do not always agree. Activity calls are given as the source filed them. Calls follow the shape of the full dose curve.

experiment: p53 small molecule agonists, cell-based qHTS assay: qHTS cell viability counter screen (AID 1963581); details: p53RE-bla HCT-116 viability, ATP luminescence, 16 h; series mostly up to 66 µM; activity change, negative = cytotoxicity: at the top concentration; also: nearly all actives have a fitted effect of over 45% in size
Text: National Center for Advancing Translational Sciences [NCATS]
Division of Preclinical Innovation [DPI]
U.S. Environmental Protection Agency [EPA]
National Institutes of Environmental Health Sciences [NIEHS]
National Toxicology Program [NTP]
U.S. Food and Drug Administration [FDA]
p53, a tumor suppressor protein, is activated following cellular insult, including DNA damage and other cellular stresses. The activation of p53 regulates cell fate by inducing DNA repair, cell cycle arrest, apoptosis, or cellular senescence. The activation of p53, therefore, is a good indicator of DNA damage and other cellular stresses. The CellSensor p53RE-bla HCT-116 cell line (Invitrogen) contains a stably integrated beta-lactamase reporter gene under control of the p53 response elements. The activation of the reporter gene under culture conditions can be detected by fluorescence intensity. This cell line was used to screen the Tox21 compound library in a 1536-well plate format and to identify agonists that activate the p53 signaling pathway. The cytotoxicity of the Tox21 compound library against the p53 RE-bla HCT-116 cell line was tested in parallel by measuring the intra cellular ATP content in the same wells.
Tox21 Assay Protocol Summary:
The p53RE-bla cells were dispensed at 4,000 cells/5 ul/well in 1536-well black wall/clear bottom plates using a Multidrop dispenser. After the assay plates were incubated at a 37 C/5% CO2 incubator for 5 hours, 23 nL of compounds dissolved in DMSO, positive controls or DMSO only was transferred to the assay plate by a pin tool. The plates were incubated at 37 C for 16 hours. After 1 uL of LiveBLAzerTM B/G FRET substrate was added using a Flying Reagent Dispenser, the plates were incubated at room temperature for 2 hours, and fluorescence intensity was measured by an Envision plate reader. For cell viability readout that measures cytotoxicity, 4 ul/well of CellTiter-Glo reagent was added into the assay plates using a Flying Reagent Dispenser. After 30 min incubation at room temperature, the luminescence intensity in the plates was measured using a ViewLux plate reader.
Potency is read from the fitted curve at half-maximal effect.

SMILES | activity change, negative = cytotoxicity | Potency
CCCCC(CC)CO[N+](=O)[O-] (stereo not given) | 5.95% (inactive) | 
C1CCC(NC2CCCCC2)CC1 |  | inactive
CCc1cc(C)cc(CC)c1-c1c(OC(=O)C(C)(C)C)n2n(c1=O)CCOCC2 | 19.9% (inactive) | 
CC(Cl)(Cl)C(=O)O |  | inactive
Cc1cc(-c2ccc(N)c(C)c2)ccc1N |  | inactive
C=C(C)C(=O)OCC1CO1 (stereo not given) |  | inactive
NC1(c2ccccc2)CCCCC1 | -6.08% (inactive) | 
CCOC(=O)CC(SP(=S)(OC)OC)C(=O)OCC (stereo not given) | -6.18% [at 30.3 µM] (inactive) | 
Clc1nc(Cl)nc(Cl)n1 |  | inactive
CCC(=O)O[C@@H]1C=C2CCC3C(CCC4(C)C3CC[C@@H]4OC(=O)CC)C2CC1 (stereo not given in full) | -13.1% [at 30.3 µM] (inactive) | 
CCC(CC)Nc1c([N+](=O)[O-])cc(C)c(C)c1[N+](=O)[O-] |  | inactive
Cc1cnc(C2=NC(C)(C(C)C)C(=O)N2)c(C(=O)O)c1 (stereo not given) | -0.038% (inactive) | 
C1CN2CCC1CC2 | -1.71% [at 30.3 µM] (inactive) | 
c1ccc2c(c1)Nc1ccccc1S2 | -7.25% [at 30.3 µM] (inactive) | 
CCCCCCCCCBr | 5.45% (inactive) | 
CCOP(=S)(OCC)Oc1ccc([N+](=O)[O-])cc1 |  | inactive
NNC(=O)c1ccccc1 | -11.4% (inactive) | 
CCC(C)(CC)c1cc(NC(=O)c2c(OC)cccc2OC)on1 |  | inactive
CCCCC(CC)C(=O)Cl (stereo not given) |  | inactive
CN(C)CCO | -9.77% (inactive) | 

SMILES | activity change, negative = cytotoxicity | Potency
CC(C)CON=O |  | inactive
CCNc1nc(NC(C)(C)C)nc(SC)n1 | -8.83% (inactive) | 
O=C(O)C(F)(F)C(F)(F)C(F)(F)C(F)(F)C(F)(F)C(F)(F)C(F)(F)C(F)(F)F | -0.269% (inactive) | 
OCCSCSCCO | -8.89% (inactive) | 
COc1ccc(N)cc1 |  | inactive
C[N+](=O)[O-] | 12.7% (inactive) | 
N#CS |  | inactive
CCc1cnc(C2=NC(C)(C(C)C)C(=O)N2)c(C(=O)O)c1 (stereo not given) |  | inactive
CCOC(=O)C1OC1(C)c1ccccc1 (stereo not given) |  | inactive
Nc1ccc([As](=O)(O)O)cc1 |  | inactive
CNC(=O)N(C)c1nnc(C(C)(C)C)s1 |  | inactive
ClC(Cl)(Cl)c1ccccc1 |  | inactive
c1ccc(OP(Oc2ccccc2)Oc2ccccc2)cc1 |  | inactive
CC(C)OC(=O)Cc1ccccc1 | -1.11% (inactive) | 
[CH3][Sn]([Cl])([Cl])[Cl] |  | inactive
CCCCCCCCCCCCCCCC[n+]1ccccc1 |  | 45.8 µM (active) and inactive
ClC(Cl)c1ccccc1 |  | inactive
CCOC(=O)CC(SP(=O)(OC)OC)C(=O)OCC (stereo not given) |  | inactive
COP(=O)(O)OC | -13.4% (inactive) | 
CC(C)(OOC(C)(C)c1ccccc1)c1ccccc1 |  | inactive
